Source: PubChem
Tau ThT inhib: qHTS for Inhibitors of Tau Fibril Formation, Thioflavin T Binding. Microtubule-associated protein tau (Homo sapiens), P10636. 270,000 compounds, 2.1% hits. AID 1460, 2008. recombinant tau K18 P301L, heparin-induced fibrillization, ThT fluorescence. Potency, µM (top dose mostly 57.4 µM), for inactives: at the highest dose activity, negative = inhibition, hits mostly inhibitors; also: potency is read from the fitted curve at half-maximal effect; nearly all actives have a fitted effect of over 55% in size
Target sequence (P10636 561-689 P618L limits assumed): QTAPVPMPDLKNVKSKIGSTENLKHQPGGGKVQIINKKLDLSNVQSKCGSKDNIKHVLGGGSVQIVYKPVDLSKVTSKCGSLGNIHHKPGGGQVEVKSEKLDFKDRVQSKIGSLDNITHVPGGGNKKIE
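Tau K18 P301L fragment (15 uM unlabeled plus 0.24 uM Alexa 594-labeled) in 100 mM sodium acetate pH 7 with compound, fibrillization induced by 20 uM heparin for 6 hr at 37 C. Thioflavin T (30 uM) added, fluorescence read after 1 hr (ex 450, em 510 nm).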
FBPA coupling cs: qHTS Assay for Inhibitors of Fructose-1,6-bisphosphate Aldolase from Giardia Lamblia: Coupling assay counterscreen. coupling enzyme system counterscreen, AmpLite Red fluorescence. activity change, negative = inhibition, % at 58.2 µM, hits read low. 290,000 compounds, 0.67% hits. AID 2472, 2010; in the data active = activity change below about -30%
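Activity here indicates interference with the coupling reaction, not aldolase inhibition. Compounds at 57.5 uM final met coupling enzymes for 10 min at RT; substrate and AmpLite Red detection followed, with a 525/598 nm fluorescence read after 20 min.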
Tau fluor cs: Counterscreen qHTS for Inhibitors of Tau Fibril Formation, Fluorescence Polarization; tau K18 P301L (four-repeat tau fragment) Alexa594 fluorescence, heparin fibrillization; Potency, µM (doses to about 57.7 µM), for the others: at the top dose activity change, negative = decrease; 280,000 compounds, 0.93% hits; also: potency is read from the fitted curve at half-maximal effect; nearly all actives have a fitted effect of over 55% in size
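Human K18 P301L tau (15 uM unlabeled plus 0.24 uM Alexa 594-labeled, final) in 100 mM sodium acetate pH 7 was mixed with compound and 20 uM heparin and incubated 6 hr at 37 C.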
Sfp PPTase inh: qHTS Assay for Inhibitors of Bacillus subtilis Sfp phosphopantetheinyl transferase (PPTase) | 4'-phosphopantetheinyl transferase ffp (Bacillus subtilis), Q9F4F7 | Potency, µM, without a hit: largest response in the series, negative = inhibition, most hits filed as inhibitors | Biochemical Sfp PPTase activity, qHTS | 310,000 compounds, 3.5% hits;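 also: the enzyme is Sfp with the accession as filed and its product quenches rhodamine fluorescence; potency is read from the fitted curve at half-maximal effect; 0% = enzyme reaction without inhibitor and -100% = no enzyme wells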
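Fluorescence-quenching assay with 15 nM Sfp, 5 uM rhodamine-CoA and 12.5 uM BHQ-2-labelled ybbR peptide in pH 7.6 Hepes/MgCl2 buffer. Enzyme was pre-incubated with compound for 15 min at room temperature. Rate was taken from the 30-min fluorescence change (525/598 nm).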
Tau fibril FP: qHTS for Inhibitors of Tau Fibril Formation, Fluorescence Polarization; Microtubule-associated protein tau (Homo sapiens), P10636; K18 P301L tau heparin fibrillization, Alexa594 FP, 6 h; Potency, µM (top dose mostly 57.7 µM), for the others: top-dose activity, negative = inhibition, usual class: inhibitors; 280,000 compounds, 0.39% hits; AID 1468, 2008; also: potency is read from the fitted curve at half-maximal effect; nearly all actives have a fitted effect of over 55% in size
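Human K18 P301L fragment (15 uM unlabeled plus 0.24 uM Alexa 594-labeled) in 100 mM sodium acetate pH 7 with compound, aggregation induced by 20 uM heparin for 6 hr at 37 C. ThT (30 uM) added for 1 hr, then Alexa 594 FP read.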
* marks the source's active call; other numbers are inactive results; ? = inconclusive; nt = no result shown; [ ] = remark or other dose. In the library only some 5.2% were active in any assay of this set; here they are far more common. Unless noted, calls follow the shape of the dose curve; as a rule, active = well fitted curve in the direction sought with a large enough effect; inconclusive = small, poorly fitted or top-dose-only effect, or another doubt; inactive = no such curve, though single readings can be large; an effect the other way counts as inactive or inconclusive. Unless noted, % is scaled to controls: 0 for no effect and ±100 for the full control effect.

SMILES | Tau ThT inhib | FBPA coupling cs | Tau fluor cs | Sfp PPTase inh | Tau fibril FP
CS(=O)(=O)c1ncc(Cl)c(C(=O)Nc2ccc(N3CCOCC3)cc2)n1 | 3.2µM* | -3 | ? | -42% | ?
COc1ccc(OC)c(C2=Nn3c(nnc3-c3ccccc3C)SC2)c1 | nt | -4 | nt | ? | nt
Cc1oc(-c2ccc(C(=O)NCc3ccccc3F)cc2)nc1COc1ccccc1 | -6% | nt | -13% | nt | -2%
Cc1c(C(=O)Nc2cccc(F)c2)oc2c1-c1nn(Cc3c(F)cccc3Cl)cc1CC2 | 0% | nt | -4% | nt | -8%
CN(C)c1nc(-c2ccccn2)nnc1-c1ccccc1 | -1% | -1 | -2% | 79µM* | -5%
Cn1c(=O)c2[nH]c(-c3ccccc3)c(O)c2n(C)c1=O | ? | -3 | -17% | 14µM* | ?
CCOC(=O)C1=C(C)NC(C)=C(C(=O)OC)[C@@H]1c1cccc(Cl)c1Cl | nt | 3 | nt | 13% | nt
Cc1[nH]oc(=O)c1N=Nc1c(Cl)cccc1Cl | ? | 9 | -7% | -20% | -7%
CCc1ccccc1NC(=O)Nc1nnc(N2CCCC2)s1 | -4% | nt | -1% | nt | -1%
CCCCC(=O)Oc1ccc2oc(-c3ccc(OC)cc3)cc(=O)c2c1 | ? | nt | -23% | nt | -6%
COc1cc(/C=N/NC(=Nc2ccc(C)cc2)c2nc3ccccc3s2)ccc1O | ? | 2 | 11µM*[quencher] | -15% | 16%
O=C(O)c1ccc(O)cc1 | nt | 3 | nt | 2% | nt
Cc1ccc(-c2nnc(SCC(=O)NCCC(C)C)nc2-c2ccc(C)cc2)cc1 | -15% | nt | -18% | nt | -1%
Cc1sc(N/N=C/c2cccnc2)nc1-c1ccccc1 | ? | -3 | ? | -99% | -2%
Cc1cc(Cl)ccc1NC(=S)N(CCCN1CCOCC1)Cc1cccs1 | -4% | -1 | -15% | 45µM* | -1%
CCOC(=O)c1c(NC(C)=O)sc2c(O)cccc12 | ? | 3 | -14% | 3% | 10%
Cc1cc(C)c2cc(C#N)c(SCC(=O)NCc3ccco3)nc2c1 | ? | 7 | -1% | 22µM* | ?
Cc1ccc(S(=O)(=O)c2nc(NCCN(C)C)sc2Cl)cc1 | -4% | 1 | -14% | 7% | -7%
Fc1ccc(-c2cnn3c(-c4ccncc4)ccnc23)cc1 | 3.2µM* | 1 | -2% | 10% | 3%
O=[N+]([O-])c1ccc(NNC(=S)Nc2ccc(F)cc2)cc1 | 13µM* | 0 | ? | 2.5µM* | 2%
Cc1cccc(CSc2ncc(Cl)c(C(=O)Nc3sc4c(c3C(N)=O)CCCC4)n2)c1 | ? | nt | -5% | nt | -3%
CC(C)(C)n1nnnc1C(c1ccncc1)N(Cc1ccccc1)Cc1ccco1 (stereo not drawn) | -13% | -8 | -1% | 50µM* | 0%
COC(=O)c1[nH]c2cc(OC)ccc2c1NC(=O)CN1CCN(c2cccc(C)c2)C(C)C1 (stereo not drawn) | ? | 3 | 14µM*[quencher] | -7% | ?
N#C/C(=C/c1ccco1)C(N)=S | 28µM* | -29 | ? | 10µM* | ?
Cc1nc2sc(C(=O)N(C)Cc3ccccc3)c(NC(=O)c3ccccc3)c2c(C)c1Cl | -5% | nt | -7% | nt | -6%
SMILES | Tau ThT inhib | FBPA coupling cs | Tau fluor cs | Sfp PPTase inh | Tau fibril FP
COC(=O)CCC(=O)Nc1cccc2c(NC(=O)CCC(=O)OC)cccc12 | -7% | 5 | -8% | 15% | 9%
Clc1cnc(N/N=C/c2cccs2)c(Cl)c1 | ? | -2 | -18% | -11% | 2%
Cn1cnnc1Sc1ccc(/C=C(\CCC(=O)O)c2nc3ccccc3s2)cc1[N+](=O)[O-] | 5% | 1 | 4% | -14% | 4%
CCC1=Nc2cc(C(=O)NC3CCCC3)ccc2Sc2ccc(Br)cc21 | -8% | nt | -7% | nt | 2%
CCOC(=O)N1CCN(C(=O)C2CCN(S(=O)(=O)CC)CC2)CC1 | 8% | 1 | 25µM*[quencher] | 12% | ?
COCCCNC(=S)NNC(=S)Nc1cccc(Cl)c1 | ? | -1 | ? | 22µM* | 17%
CC(CCO)Nc1nc2c(c(=O)n(C)c(=O)n2C)n1Cc1ccc(Br)cc1 (stereo not drawn) | -9% | nt | -23% | nt | 1%
Cc1ccc(NC(=O)c2ccc(CSc3ccccn3)cc2)cc1 | -1% | 0 | -16% | -1% | -6%
CNc1nc(Nc2ccc(C)c(Cl)c2)c2cnn(C)c2n1 | nt | -5 | nt | 2% | nt
CCN(CC)S(=O)(=O)c1cccc(C(=O)N/N=C/c2cccc(O)c2O)c1 | 12% | -52* | 14% | ? | 7%
CCc1ccc(Nc2n[n+](-c3ccccc3)c(-c3ccc(N(CC)CC)cc3)s2)cc1 | nt | 0 | nt | 50µM* | nt
CCOC(=O)N1CCC(N2CCN(S(=O)(=O)c3ccc(Cl)cc3)CC2)CC1 | -5% | -4 | -1% | 50µM* | 1%
O=c1c2ccccc2sn1-c1cc(S(=O)(=O)N2CCOCC2)ccc1N1CCOCC1 | ? | -3 | -5% | 0.71µM* | ?
O=C(NCc1ccccc1Cl)c1ccc2c(c1)ncn2-c1cccc(F)c1 | -15% | nt | -17% | nt | 4%
N#Cc1ccc(N2C(=O)[C@@H]3C(C(=O)c4ccc5ccccc5n4)=NN[C@@H]3C2=O)cc1 | 8% | -4 | 1% | -16% | -4%
COc1cccc(C2C=C(Nc3ccccc3)C(=O)N2c2ccccc2)c1 (stereo not drawn) | 3% | -10 | 2% | 63µM* | 5%
CCCn1c(O)c(/C=C2\C=NN=C2c2ccccc2)sc1=S | -13% | -1 | ? | -22% | 18µM*
Cc1ccc(C(O)(COC(=O)C(C)C)COC(=O)C(C)C)c(O)c1 | ? | -2 | -19% | 79µM* | 1%
